# Assay results reported in PubChem BioAssay (Tox21).
# Results filed as inconclusive are left out. Entries that show only a call come without a potency. Active and inactive are the calls of the source. The call rests on the fitted dose curve; in most records, active means well fitted cell-killing curve with a large enough effect in the repeat runs; inconclusive means weak or mixed curves, or effect the other way; inactive means no such curve, though single readings can be large or run the other way.
# Assay: qHTS assay to identify small molecule agonists of the estrogen receptor alpha (ER-alpha) signaling pathway in the presence of an antagonist - cell viability counter screen (AID 1259386); further: nearly all actives have a fitted effect of over 30% in size
# Conditions: VM7Luc4E2 viability, CellTiter-Fluor fluorescence, 22 h; series mostly up to 92.4 µM
# Method in brief: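 VM7Luc4E2 cells (endogenous full-length ER-alpha, 4×ERE-luciferase) were held 5 days in phenol red-free medium with 10% charcoal-stripped FBS, plated, then given 10.0nM ICI-182,780 and compounds at 15 concentrations for 22hr at 37C; viability read by CellTiter-Fluor fluorescence.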
# Potency means the concentration at half of the fitted maximal effect.
row,SMILES,Potency
1,Oc1c(Br)cc(Br)c2cccnc12,inactive
2,O=C1OC(OC(=O)c2cccnc2Nc2cccc(C(F)(F)F)c2)c2ccccc21 (configuration not stated),inactive
3,Brc1ccccc1-c1ccccc1,inactive
4,O[C@@H](c1cc(C(F)(F)F)nc2c(C(F)(F)F)cccc12)[C@H]1CCCCN1,inactive
5,CN1CCN(C2Cc3ccccc3Sc3ccc(Cl)cc32)CC1 (configuration not stated),inactive
6,N#CSCSc1nc2ccccc2s1,inactive
7,CCC1(c2cnc[nH]2)Cc2ccccc2C1,inactive
8,CN1[C@@H]2CC[C@H]1CC(OC(=O)C(CO)c1ccccc1)C2 (some centres not stated),inactive
9,CCCCCCCC/C=C\CCCCCCCC(=O)N(C)CC(=O)O,inactive
10,Cc1c(-c2ccc(O)cc2)n(Cc2ccc(OCCN3CCCCCC3)cc2)c2ccc(O)cc12,inactive
11,O=C1c2c(O)ccc(O)c2C(=O)c2c(NCCNCCO)ccc(NCCNCCO)c21,26.6 µM (active)
12,CCCCCCCCCCCC(=O)N(CC)CC,inactive
13,O=C(c1ccccc1)c1cc(Cl)ccc1O,inactive
14,C[C@@]12C(=O)OC(=O)[C@]1(C)C1CCC2O1,inactive
15,CCCCCCOc1ccc(O)cc1,inactive
16,CCCCCCCC/C=C\CCCCCCCC(=O)NCc1ccc(O)c(OC)c1,inactive
17,CC(C)c1cccc(C(C)C)c1N1C(=O)c2ccc(O)cc2C1=O,inactive
18,Clc1ccccc1CN1CCc2sccc2C1,inactive
19,CCO[Si](CCCSSSSCCC[Si](OCC)(OCC)OCC)(OCC)OCC,inactive
20,CC(CN(C)C)CN1c2ccccc2CCc2ccccc21 (configuration not stated),inactive
21,CCCCCCCCCCOCC(O)CN (configuration not stated),inactive
22,CC(=O)Oc1ccc(C2(c3ccc(OC(C)=O)cc3)C(=O)Nc3ccccc32)cc1,0.668 µM (active)
